We go through five compounds from PubChem BioAssay.

Molecules are shown by their SMILES. Active and inactive are the calls of the source.

A short description of test [1]: small molecules captured by biotinylated probe aFSTL3 – biochemical, small-molecule microarray, fluorescence 635/667, stem cell growth factor project, primary screen (AID 1064).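 Note: measures binding of the biotinylated anti-FSTL3 antibody to printed compounds.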 Particulars: higher = more signal.
The nature of test [2]: binders from COS7 lysate, DM2A8 probe, primary screen, torsin A project, cell lysate, small-molecule microarray, fluorescence 635/667 (AID 1065). Conditions: higher = more signal, COS7 lysate expressing mutant human TOR1A.
Test [3] is described as follows: small molecules captured by biotinylated probe aFGF2 – biochemical, small-molecule microarray, fluorescence 635/667, stem cell growth factor project, primary screen (AID 1067).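 Note: measures binding of biotinylated aFGF2 protein to printed compounds on slides; z-score merges feature fluorescence and signal-to-noise across triplicate slides.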 Conditions: higher = more signal.
The nature of test [4]: small molecules captured by biotinylated probe aFGF10 – biochemical, small-molecule microarray, fluorescence 635/667, stem cell growth factor project, primary screen (AID 1071).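 Note: score merges 667 nm spot intensity and signal to noise from triplicate slides.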 Particulars: higher = more signal.
For test [5], the target named is Neurogenic locus notch homolog protein 2 (Homo sapiens) (UniProt Q04721). Nature of the test: small molecules binding Notch2 protein – biochemical, small-molecule microarray, 635 nm fluorescence, stem cell growth factors, primary screen (AID 1073). Particulars: higher = more signal.
In test [6] the target is Pro-neuregulin-1, membrane-bound isoform (Homo sapiens) (UniProt Q02297). Nature of the test: small molecules binding neuregulin-1 protein – biochemical, small-molecule microarray, fluorescence 635/667, psychiatric disease protein project, primary screen (AID 1075).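 Note: score combines 667 nm spot fluorescence with signal to noise.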 Particulars: NRG1 binding, 635 nm fluorescence, higher = more signal.
For test [7], the system named is Neuregulin-1 EGF-like domain. Nature of the test: small molecules binding NRG1 EGF domain – biochemical, small-molecule microarray, 635 nm fluorescence, primary screen (AID 1081).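 Note: binding of the protein to compounds printed on small-molecule microarray slides.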 Conditions: higher = more signal.
The nature of test [8]: FRG1 expression reporter modulators in myotubes – cell-based, C2C12 myotubes, firefly/Renilla luciferase, luminescence, FRG1 inhibition for FSHD, primary screen (AID 1084). Conditions: FRG1 promoter luciferase, higher = more signal, called active from +8 up or from −8 down.
The nature of test [9]: small molecules captured by biotinylated probe aFST – biochemical, small-molecule microarray, fluorescence 635/667, stem cell growth factor project, primary screen (AID 1086).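 Note: score merges 667 nm fluorescence with signal-to-noise of each printed compound spot.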 Conditions: higher = more signal.
Test [10] can be described thus: binders of probe aHhip on microarray, primary screen, stem cell growth factor project, biochemical, small-molecule microarray, fluorescence 635/667 (AID 1087).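 Note: score merges spot fluorescence at 667nm with spot signal to noise ratio.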 Particulars: higher = more signal.
In test [11] the test system is PRMT1 (protein arginine N-methyltransferase 1). Nature of the test: small molecules binding arginine methyltransferase PRMT1 – biochemical, small-molecule microarray, 635 nm fluorescence, primary screen (AID 1088).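 Note: binding of Prmt1 protein to compounds spotted on small-molecule microarray slides.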 Particulars: higher = more signal.
A short description of test [12]: growth effects on S. cerevisiae YJM789 – YJM789 clinical isolate, OD600, 24 h, basal, primary screen (AID 1089).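 Note: growth of clinical yeast isolate S. cerevisiae YJM 789 seeded 1000 cells per well; test concentration not given here.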 Particulars: higher = more signal, called active from +8 up or from −8 down.
Test [13] is described as follows: S. pombe growth modifiers, basal conditions – strain 972, OD600, 24 h, no modulator, primary screen (AID 1090).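 Note: basal condition with compound alone and no growth modifier present; test concentration not given here.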 Conditions: S. pombe 972 growth, higher = more signal, called active from +8 up or from −8 down.
Test [14] can be described thus: budding yeast growth modifiers under rapamycin – strain BY4716, OD600, 96 h, primary screen (AID 1091). Note: test concentration not given here. Conditions: S. cerevisiae BY4716 + rapamycin, higher = more signal, called active from +8 up or from −8 down.
Test [15] deals with Torsin-1A-interacting protein 2 (Homo sapiens) (UniProt Q8NFQ8). As to the kind of experiment: small molecules binding lysate-expressed LULL1 – cell lysate, human LULL1 lysate, 635/667 nm fluorescence, primary screen (AID 1092).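 Note: probe is lysate of COS7 cells overexpressing human LULL1; score merges per-feature 667 nm fluorescence with signal-to-noise.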 Conditions: small-molecule microarray, hLULL1 lysate binding, 635 nm fluorescence; higher = more signal.
Test [16] is described as follows: optical density change of DRC41 E. coli – strain DRC41, OD650, 24 h, E. coli filamentation project, primary screen (AID 1093).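 Note: MC1000 strain lacking acrAB efflux and sulA so SOS filamentation is blocked; test concentration not given here.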 Conditions: E. coli DRC41 growth, higher = more signal, called active from +8 up or from −8 down.
Test [17] can be described thus: probe aLefty2 binding to arrayed compounds – biochemical, biotinylated probe, 635/667 nm fluorescence, primary screen (AID 1094).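 Note: score merges spot fluorescence near 667 nm with spot signal-to-noise ratio.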 Particulars: small-molecule microarray, higher = more signal.
In test [18] the test system is Noggin (protein binding on small-molecule microarray). As to the kind of experiment: small molecules binding Noggin protein – biochemical, 635/667 nm fluorescence, primary screen (AID 1095).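 Note: score merges 667 nm feature fluorescence with signal to noise over triplicate slides.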 Conditions: 635 nm fluorescence, higher = more signal.
Test [19] has as its target Neurogenic locus notch homolog protein 3 (Homo sapiens) (UniProt Q9UM47). As to the kind of experiment: small molecules binding NOTCH3 protein – biochemical, 635/667 nm fluorescence, primary screen (AID 1096). Conditions: small-molecule microarray, 635 nm fluorescence, higher = more signal.
The nature of test [20]: probe aEGFR binding to arrayed compounds – biochemical, biotinylated probe, 635/667 nm fluorescence, primary screen (AID 1097).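 Note: probe is a biotinylated anti-EGFR antibody binding compounds printed on slides; score combines fluorescence near 667 nm and signal to noise of each spot.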 Particulars: small-molecule microarray, higher = more signal.

Pro-neuregulin-1, membrane-bound isoform (Homo sapiens), sequence (Q02297 whole entry, looked up, the tested form may be a part, canonical isoform): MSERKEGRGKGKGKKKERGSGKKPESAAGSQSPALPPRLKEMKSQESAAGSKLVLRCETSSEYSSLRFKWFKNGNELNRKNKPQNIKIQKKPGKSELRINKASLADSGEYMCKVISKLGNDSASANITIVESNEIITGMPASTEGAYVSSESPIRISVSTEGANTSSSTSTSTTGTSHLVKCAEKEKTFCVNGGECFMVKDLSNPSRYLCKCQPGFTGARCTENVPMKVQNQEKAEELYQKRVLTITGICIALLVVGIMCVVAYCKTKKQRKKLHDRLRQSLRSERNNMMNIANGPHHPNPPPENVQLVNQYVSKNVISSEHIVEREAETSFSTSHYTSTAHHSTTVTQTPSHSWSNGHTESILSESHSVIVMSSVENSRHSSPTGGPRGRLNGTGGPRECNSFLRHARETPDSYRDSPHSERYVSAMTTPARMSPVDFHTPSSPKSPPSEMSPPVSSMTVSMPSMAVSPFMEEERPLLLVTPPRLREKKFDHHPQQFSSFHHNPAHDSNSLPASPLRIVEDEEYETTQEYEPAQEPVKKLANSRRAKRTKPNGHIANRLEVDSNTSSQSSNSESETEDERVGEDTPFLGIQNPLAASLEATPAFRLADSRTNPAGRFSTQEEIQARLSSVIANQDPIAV
Neurogenic locus notch homolog protein 3 (Homo sapiens), sequence (Q9UM47 whole entry, looked up): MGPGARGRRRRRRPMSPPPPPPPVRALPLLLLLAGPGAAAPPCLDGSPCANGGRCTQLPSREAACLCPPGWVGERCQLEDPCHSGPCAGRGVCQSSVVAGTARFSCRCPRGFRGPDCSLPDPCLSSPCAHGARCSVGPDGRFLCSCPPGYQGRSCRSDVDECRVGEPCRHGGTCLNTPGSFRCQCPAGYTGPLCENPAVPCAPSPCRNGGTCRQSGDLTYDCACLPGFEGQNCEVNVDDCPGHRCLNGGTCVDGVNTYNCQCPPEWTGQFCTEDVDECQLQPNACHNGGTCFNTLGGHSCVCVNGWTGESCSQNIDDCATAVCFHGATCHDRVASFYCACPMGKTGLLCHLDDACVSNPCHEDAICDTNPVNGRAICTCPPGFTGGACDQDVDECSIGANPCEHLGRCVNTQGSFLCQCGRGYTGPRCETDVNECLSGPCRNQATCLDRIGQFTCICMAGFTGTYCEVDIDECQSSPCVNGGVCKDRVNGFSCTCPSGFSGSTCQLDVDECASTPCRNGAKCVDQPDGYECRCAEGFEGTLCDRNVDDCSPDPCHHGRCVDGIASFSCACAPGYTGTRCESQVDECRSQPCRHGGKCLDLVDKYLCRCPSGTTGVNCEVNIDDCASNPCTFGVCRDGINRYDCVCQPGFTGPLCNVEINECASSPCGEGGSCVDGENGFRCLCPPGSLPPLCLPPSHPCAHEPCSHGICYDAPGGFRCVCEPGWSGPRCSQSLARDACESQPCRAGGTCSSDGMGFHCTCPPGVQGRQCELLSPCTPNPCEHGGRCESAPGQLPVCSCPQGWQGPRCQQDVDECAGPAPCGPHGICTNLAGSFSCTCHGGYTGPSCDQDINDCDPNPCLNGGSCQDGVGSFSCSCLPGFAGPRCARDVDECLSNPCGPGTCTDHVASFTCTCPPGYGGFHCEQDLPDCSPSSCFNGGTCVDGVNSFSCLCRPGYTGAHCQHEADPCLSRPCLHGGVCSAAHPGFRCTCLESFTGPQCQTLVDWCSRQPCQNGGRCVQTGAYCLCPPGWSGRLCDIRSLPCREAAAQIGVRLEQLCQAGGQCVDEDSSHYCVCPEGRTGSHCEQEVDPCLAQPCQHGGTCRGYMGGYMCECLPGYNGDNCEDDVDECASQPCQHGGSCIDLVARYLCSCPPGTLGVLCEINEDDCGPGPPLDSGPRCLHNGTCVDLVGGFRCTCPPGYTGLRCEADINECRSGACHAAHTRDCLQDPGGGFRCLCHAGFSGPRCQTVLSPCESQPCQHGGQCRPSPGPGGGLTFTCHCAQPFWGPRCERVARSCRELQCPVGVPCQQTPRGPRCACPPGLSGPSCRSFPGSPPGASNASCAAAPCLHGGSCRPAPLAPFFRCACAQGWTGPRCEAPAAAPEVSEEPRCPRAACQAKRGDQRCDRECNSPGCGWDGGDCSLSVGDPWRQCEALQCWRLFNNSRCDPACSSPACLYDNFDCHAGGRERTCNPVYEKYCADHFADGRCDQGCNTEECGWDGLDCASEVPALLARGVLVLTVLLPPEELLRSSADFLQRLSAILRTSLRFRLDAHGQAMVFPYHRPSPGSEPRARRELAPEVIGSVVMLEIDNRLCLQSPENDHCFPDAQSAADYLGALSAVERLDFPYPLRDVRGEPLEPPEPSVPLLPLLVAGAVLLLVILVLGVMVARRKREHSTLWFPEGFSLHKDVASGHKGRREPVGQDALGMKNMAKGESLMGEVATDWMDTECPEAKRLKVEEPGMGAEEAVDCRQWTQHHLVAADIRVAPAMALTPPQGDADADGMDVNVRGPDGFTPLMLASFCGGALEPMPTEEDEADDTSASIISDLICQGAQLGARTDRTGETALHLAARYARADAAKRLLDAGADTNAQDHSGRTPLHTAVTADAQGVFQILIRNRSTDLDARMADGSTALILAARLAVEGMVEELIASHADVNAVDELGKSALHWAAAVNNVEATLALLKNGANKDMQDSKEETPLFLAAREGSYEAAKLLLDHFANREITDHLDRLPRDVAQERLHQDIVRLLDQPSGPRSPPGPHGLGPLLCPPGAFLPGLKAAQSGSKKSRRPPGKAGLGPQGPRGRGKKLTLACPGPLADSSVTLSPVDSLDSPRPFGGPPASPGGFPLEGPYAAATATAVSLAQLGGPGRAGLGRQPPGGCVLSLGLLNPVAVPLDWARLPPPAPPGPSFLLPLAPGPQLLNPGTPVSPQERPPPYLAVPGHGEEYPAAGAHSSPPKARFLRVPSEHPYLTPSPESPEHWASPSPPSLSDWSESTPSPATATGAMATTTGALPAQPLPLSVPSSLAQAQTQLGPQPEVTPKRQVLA
Torsin-1A-interacting protein 2 (Homo sapiens), sequence (Q8NFQ8 whole entry, looked up): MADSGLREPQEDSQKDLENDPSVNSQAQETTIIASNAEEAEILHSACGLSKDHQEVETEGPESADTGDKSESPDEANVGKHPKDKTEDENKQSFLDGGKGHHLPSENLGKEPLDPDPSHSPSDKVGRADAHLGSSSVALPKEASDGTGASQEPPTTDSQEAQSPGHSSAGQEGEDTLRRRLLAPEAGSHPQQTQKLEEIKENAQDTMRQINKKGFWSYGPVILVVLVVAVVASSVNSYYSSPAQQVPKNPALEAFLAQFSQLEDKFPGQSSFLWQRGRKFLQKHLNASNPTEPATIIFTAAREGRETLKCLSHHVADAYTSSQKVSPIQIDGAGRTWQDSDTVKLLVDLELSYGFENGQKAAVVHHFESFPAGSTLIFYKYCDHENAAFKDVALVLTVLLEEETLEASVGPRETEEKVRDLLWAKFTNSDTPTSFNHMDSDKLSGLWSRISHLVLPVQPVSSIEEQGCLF

In the case of `CC(C)(C)OC(=O)CC[C@]1(C(=O)N2CCOCC2)N=C(c2ccc(OCCCO)cc2)O[C@H]1c1ccccc1CN=[N+]=[N-]`, the composite z-score in test [1] was 0.912; in test [2], 1.03; in test [3], -0.0296; in test [4] it was 0.286; in test [5], 0.684; in test [6], 1.26. For the same compound, the composite z-score in test [7] is 1.5; in test [9], 0.474; in test [10], 0.113; in [11], 1.55; in test [15], 3.32; in test [17] it was -0.127. Also, the composite z-score in test [18] is 1.79; in [19] it was 0.725; in test [20], -0.044. Further, the z-score in test [8] is 1.57 (inactive); in test [12] it was -0.673 (inactive); in [13], 0.306 (inactive); in test [14], -0.611 (inactive); in test [16], -0.798 (inactive).
On to `O=C1OCCC=C[C@H]2OC34C=CCN(c5ccc(Cl)cc5)C(=O)[C@H]3N(CCO)C(=O)[C@@H]4C12` (stereo not given in full), for which the composite z-score in test [1] is 0.0828; in test [2], 1.85; in test [3], -0.166; in test [4], -0.434; in test [5], -0.568; in test [6], -0.666. The composite z-score is -0.501 in test [7]; -0.564 in test [9]; -0.0618 in [10]; -0.502 in [11]; -0.241 in test [15]; -0.121 in test [17]. Moreover, the composite z-score is -0.545 in test [18], -0.0792 in test [19] and -0.194 in test [20]. The z-score was -0.0731 (inactive) in test [8]; -0.237 (inactive) in test [12]; -0.335 (inactive) in [13]; -0.253 (inactive) in test [14]; 0.474 (inactive) in test [16].
`COc1cc2c(cc1O)C(c1ccc(CN3CCCC3)cc1)N(Cc1ccc([N+](=O)[O-])o1)CC2` (stereo not given): the composite z-score in [1] was -0.649; in test [2] it was -0.533; in test [3], -0.158; in test [4], 0.0497; in test [5], 0.345; in [6], 2.15. Besides, the composite z-score in test [7] is 0.936; in test [9], -0.21; in test [10], -0.354; in test [11], -0.246; in test [15], 1.65; in test [17], -0.299. The values for the composite z-score in [18], in [19] and in test [20] were -0.408, 0.577 and -0.227, respectively. The z-score is 1.06 (inactive) in [8]; -0.686 (inactive) in test [12]; -2.48 (inactive) in test [13]; -0.604 (inactive) in test [14]; 0.098 (inactive) in test [16].
As to `C=C(CCCC)C(=O)CC[C@H](OC(=O)c1cccnc1)c1ccc(CO)o1`, the composite z-score in test [1] is -0.426; in test [2] it was 1.08; in test [3] it was -0.0752; in test [4], 0.797; in test [5] it was 0.816; in [6], 0.407. For the same compound, the composite z-score in test [7] is 1.23; in test [9] it was 0.606; in test [10], -0.134; in test [11] it was 1.55; in test [15], 2.07; in [17], 0. Also, the composite z-score in test [18] amounted to 1.47; in [19] it was 1.13; in test [20], 0.045. The z-score in test [8] is -0.0577 (inactive); in [12] it was -0.697 (inactive); in test [13], -0.176 (inactive); in test [14], -0.036 (inactive); in test [16], -0.0138 (inactive).
With `N[C@@H](Cc1ccccc1)Cn1cc(C2(O)CCCCC2)nn1`, the composite z-score in test [1] was -0.337; in [2], 0.543; in test [3] it was -0.0718; in test [4], -0.244; in test [5], -0.232; in test [6], 0.138. Besides, the composite z-score in test [7] was -0.204; in test [9] it was 1.27; in [10] it was 0.0722; in [11] it was -0.235; in test [15], 0.205; in test [17], -0.128. The values for the composite z-score in [18], in test [19] and in [20] were 0.112, 0.293 and -0.14, respectively. Besides, the z-score in test [8] was 2.2 (inactive); in [12], -0.692 (inactive); in test [13], -0.16 (inactive); in [14] it was -0.522 (inactive); in [16] it was -1.15 (inactive).
